In PubChem BioAssay (NCATS):
Values without a mark were called inactive. The source made the active and inactive calls. The call rests on the fitted dose curve; in most records, active means well fitted activation curve with a large enough effect; inconclusive means small, poorly fitted or top-dose-only effect, or effect the other way; inactive means flat fitted curve, though single readings scatter.

Test: Cellular Toxicity (caspase-3) Renal Proximal Tubule (AID 667);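 further: cells exposed to compound for 16 hours at 37 °C before detection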
Details: renal proximal tubule cells, primary cells freshly taken from rat, solvent-only wells 0%, staurosporine 100%; series mostly up to 91.7 µM; caspase-3 activation: at the top concentration
Description: NIH Chemical Genomics Center [NCGC]
NIH Molecular Libraries Screening Centers Network [MLSCN]
National Institutes of Environmental Health Sciences [NIEHS]
National Toxicology Program [NTP]
We have developed a 1536-well cell-based assay for quantitative high throughput screening (qHTS) against a number of cell lines to determine in vitro caspase 3/7 activity of small molecules. This particular assay uses the primary kidney proximal tubule cells freshly isolated from rat.
NCGC Assay Protocol Summary:
The Caspase-Glo 3/7 assay (Promega) is a homogeneous method to measure caspase-3 and caspase-7 activities in cultured cells. The quantitation of caspase 3/7 activity is based on the cleavage of a peptide-aminoluciferin substrate. After caspase cleaves the substrate the free aminoluciferin is liberated and serves as the substrate of luciferase, which generates the light. The luminescent signal is proportional to the amount of caspase 3/7 activity present.
Using the Caspase-Glo 3/7 assay, the amount of caspase 3/7 activity was measured in the rat kidney proximal tubule cells with complete culture medium following compound treatment for 16 hours. The assay was performed in opaque white 1536-well plates. In the screen, staurosporine and doxorubicin were used as positive controls. Library compounds were measured for their ability to cause the activation of caspase 3/7 in the cell line, as reflected by an increase in luminescence signal, in a concentration-dependent manner. Data were normalized to the controls for basal activity (DMSO only) and 100% stimulation (10 uM staurosporine). AC50 values were determined from concentration-response data modeled with the standard Hill equation.
qHTS protocol for caspase 3/7 assay in rat kidney proximal tubule cells
[Step] [Parameter] [Value] [Description]
1. Reagent; 5 uL; 1000 rat kidney proximal tubule cells/well
2. Time; 5 hr; 37 °C incubation
4. Controls; 23 nL; doxorubicin 7 pM to 100 uM & staurosporine 1.4 pM to 20 uM
5. Time; 16 hr; 37 °C incubation
6. Reagent; 5 uL; Caspase-Glo 3/7 reagent
7. Time; 1 hr; Room Temperature
8. Detection; Luminescence; Viewlux plate reader
Keywords: caspase 3/7, apoptosis, rat kidney proximal tubule cells, luminescence, NTPHTS, NTPHTS_NCGC, NIEHS, EPA, DSSTox, MLSMR, MLSCN, NIH Roadmap, qHTS, NCGC

Row | Compound | outcome | caspase-3 activation
1 | CCCCO | inactive | –
2 | CC(C)(C)CC(C)(C)c1ccc(OCCO)cc1 | – | 7.79%
3 | Cc1ccc(S(=O)(=O)O)cc1C | – | 1.33%
4 | Cc1ncc[nH]1 | – | -7.69%
5 | C[C@H](CCC(=O)O)[C@H]1CC[C@H]2[C@@H]3[C@H](O)C[C@@H]4C[C@H](O)CC[C@]4(C)[C@H]3C[C@H](O)[C@]12C | – | 4.3%
6 | OB(O)O | – | -4.74%
7 | C[C@H](CCC(=O)O)[C@H]1CC[C@H]2[C@@H]3CC[C@@H]4C[C@H](O)CC[C@]4(C)[C@H]3C[C@H](O)[C@]12C | – | -1.9%
8 | CCOC(C)OCC | – | -5.24%
9 | NCCN | – | -2.5%
10 | CCCCC | – | 5.08%
11 | OC[C@H]1O[C@@H]2O[C@H]3[C@H](O)[C@@H](O)[C@@H](O[C@H]4[C@H](O)[C@@H](O)[C@@H](O[C@H]5[C@H](O)[C@@H](O)[C@@H](O[C@H]6[C@H](O)[C@@H](O)[C@@H](O[C@H]7[C@H](O)[C@@H](O)[C@@H](O[C@H]1[C@H](O)[C@H]2O)O[C@@H]7CO)O[C@@H]6CO)O[C@@H]5CO)O[C@@H]4CO)O[C@@H]3CO | – | -3.06%
12 | O.O.O.O.O.O.O.O=S(=O)([O-])[O-].[Co+2] | – | -10.8%
13 | c1ccc2ccccc2c1 | – | 1.11%
14 | Nc1ccc(N=Nc2ccccc2)c(N)n1 | – | -18.2%
15 | OCC(O)CO | inactive | –
16 | COC(=O)c1ccccc1O | – | 1.58%
17 | Oc1cccc(O)c1O | – | 0.55%
18 | CC1=CC(=O)NS(=O)(=O)O1 | – | -0.36%

Row | Compound | outcome | caspase-3 activation
19 | OCc1ccccc1 | – | 10.2%
20 | OCl | – | -9.64%
21 | ClC(Cl)Cl | – | -9.11%
22 | O=c1n(CC2CO2)c(=O)n(CC2CO2)c(=O)n1CC1CO1 (stereo unspecified) | – | 0.0591%
23 | CC/C=C\C/C=C\C/C=C\CCCCCCCC(=O)O | – | -7.01%
24 | C/C=C/C=C/C(=O)O | – | -5.73%
25 | CC(C)O | – | -0.255%
26 | CC1=CCC2CC1C2(C)C (stereo unspecified) | – | -4.48%
27 | Oc1ccc(/C=C/c2cc(O)cc(O)c2)cc1 | – | -14.1%
28 | [O-][N+](=Nc1ccccc1)c1ccccc1 | – | -7.55%
29 | NC(N)=O | – | -4%
30 | CC[C@H]1OC(=O)[C@H](C)[C@@H](O[C@H]2C[C@@](C)(OC)[C@@H](O)[C@H](C)O2)[C@H](C)[C@@H](O[C@@H]2O[C@H](C)C[C@H](N(C)C)[C@H]2O)[C@](C)(O)C[C@@H](C)CN(C)[C@H](C)[C@@H](O)[C@]1(C)O | – | 2.26%
31 | CO/N=C(/C(=O)N[C@@H]1C(=O)N2C(C(=O)O)=C(COC(N)=O)CS[C@H]12)c1ccco1 | – | -6.98%
32 | O=P(O)(O)O | – | 6.25%
33 | Nc1nccs1 | – | -1.22%
34 | Nc1ncnc2c1ncn2[C@H]1CC[C@@H](CO)O1 | – | -11%
35 | C[C@H]1O[C@@H](O[C@H]2[C@@H](O)C[C@H](O[C@H]3[C@@H](O)C[C@H](O[C@H]4CC[C@@]5(C)[C@H](CC[C@@H]6[C@@H]5C[C@@H](O)[C@]5(C)[C@@H](C7=CC(=O)OC7)CC[C@]65O)C4)O[C@@H]3C)O[C@@H]2C)C[C@H](O)[C@@H]1O | – | -8.07%
36 | CO | – | 2.92%
